# Screening results from PubChem.
# KinaseGlo FLuc – counter-screen: inhibitors of Kinase-Glo firefly luciferase | 200,000 tested, 0.28% active | Potency, µM (top dose mostly 38.3 µM), most hits filed as inhibitors | Kinase-Glo luciferase, ATP luminescence, 8 min; active means well fitted inhibition curve with a large enough effect; inconclusive means small, poorly fitted or top-dose-only effect; further: nearly all actives have a fitted effect of over 60% in size
#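 Recombinant Kinase-Glo luciferase, 10 uM ATP (linear range), luciferin; imidazole pH 7.2 / KCl / MgCl2 / Tween / BSA buffer; 8 min RT; luminescence.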
# PNC inhibitor – blocks assembly of the perinucleolar compartment; PC3M PTB-GFP, PNC prevalence imaging, 16 h; stronger effect = lower value; activity change (PNC), negative = inhibition, % at 10 µM; 140,000 tested, 3.1% active; AID 2417;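 active means readout at or below -70, meaning at least 70% loss of cells showing the perinucleolar compartment, a nuclear body marking cancer cells; inconclusive means readout between -30 and a set limit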
#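 Compounds are pinned in duplicate onto adhered PC3M cells stably expressing GFP-tagged PTB and incubated 16 h at 37 C. Cells are then fixed, nuclei stained with Hoechst, and PNC-positive cells counted.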
# ALDH1A1 block – ALDH1A1 (human) enzyme inhibition. P00352. Purified ALDH1A1, NADH fluorescence, propionaldehyde substrate. Potency, µM (highest dose often 75.3 µM), actives largely listed as inhibitors. 220,000 tested, 7.3% active. AID 1030
# Target sequence (P00352 whole entry, looked up): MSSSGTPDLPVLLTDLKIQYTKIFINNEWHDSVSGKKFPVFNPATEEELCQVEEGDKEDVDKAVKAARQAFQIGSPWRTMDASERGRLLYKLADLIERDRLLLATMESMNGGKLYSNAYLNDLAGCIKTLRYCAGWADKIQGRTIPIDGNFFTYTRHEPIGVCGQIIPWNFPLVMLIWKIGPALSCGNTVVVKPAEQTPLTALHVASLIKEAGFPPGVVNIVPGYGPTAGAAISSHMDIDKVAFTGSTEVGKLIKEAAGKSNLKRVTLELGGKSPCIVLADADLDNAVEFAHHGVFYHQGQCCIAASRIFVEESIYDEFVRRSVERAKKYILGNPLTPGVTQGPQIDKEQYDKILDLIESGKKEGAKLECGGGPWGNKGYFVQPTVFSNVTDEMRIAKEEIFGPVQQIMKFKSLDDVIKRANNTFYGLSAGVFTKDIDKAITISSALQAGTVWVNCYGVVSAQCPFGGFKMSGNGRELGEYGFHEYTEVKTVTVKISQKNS
# LMNA splice mod – changes lamin A minigene splicing in HeLa cells. HeLa LMNA splicing GFP/RFP minigene ratio, 48 h. 200,000 tested, 0.01% active. Potency, µM (top dose mostly 46.1 µM), hits mostly inhibitors. AID 1487; active means well fitted inhibition curve with a large enough effect in the signal ratio, with a control signal flat, not every such curve was filed as active; inconclusive means small, poorly fitted or top-dose-only effect, or effect the other way, or a change in a side signal; the % refers to the signal ratio
#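 Read-out is the ratio of GFP to DsRed2 object intensity, acquired by 488 nm laser-scanning cytometry on HeLa lamin A-EGFP minigene reporter cells. Compound incubation 48 hrs at 37 °C in Opti-MEM with 2% FBS; DMSO 0.5% final.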
# HPGD inh – inhibitors of human 15-hydroxyprostaglandin dehydrogenase (HPGD); P15428; 150,000 tested, 4.3% active; Potency, µM, actives largely listed as inhibitors; purified HPGD, NADH fluorescence kinetic, PGE2 substrate
#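 20 nM HPGD preincubated 15 min at room temperature with compound in 50 mM Tris-HCl pH 8, 0.01% Tween 20. Started with 1 mM NAD+ and 30 uM prostaglandin E2; NADH fluorescence (360/450 nm) read 5 times over 30-s intervals, last minus first.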
# IMPase inh – membrane-permeable compound that blocks inositol monophosphatase | P97697 | CHO-M1 cells, IP1 accumulation, HTRF TR-FRET ratio | inhibition (IP1 accumulation), % at 46.1 µM | 120,000 tested, under 10 active | AID 901; active means well fitted curve in the direction sought with a large enough effect in the signal ratio, not every such curve was filed as active; inconclusive means small, poorly fitted or top-dose-only effect, or a change in a side signal; inactive means no such curve, though single readings can be large or run the other way; the % refers to the signal ratio;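 further: cells stimulated with carbachol in lithium chloride buffer; higher means more IMPase inhibition seen as more IP1 and lower FRET ratio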
# Target sequence (P97697 whole entry, looked up): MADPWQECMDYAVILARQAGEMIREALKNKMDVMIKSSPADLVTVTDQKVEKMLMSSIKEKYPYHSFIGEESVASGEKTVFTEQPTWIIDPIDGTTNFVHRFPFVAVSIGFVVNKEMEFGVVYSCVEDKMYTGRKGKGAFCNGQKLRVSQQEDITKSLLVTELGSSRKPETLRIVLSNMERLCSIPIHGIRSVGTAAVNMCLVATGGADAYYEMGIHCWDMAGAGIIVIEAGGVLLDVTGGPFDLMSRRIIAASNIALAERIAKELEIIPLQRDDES
#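 Elevated IP1 in lysates lowers TR-FRET signal (665/620 ratio and 620 channel reported). Cells were CHO-M1, given carbachol (50 uM as added) plus 50mM LiCl, pH 7.4, 30 min, 37C; compounds titrated up to 46 uM; AC50 by Hill equation.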
# A number is an active result; . = inactive; ? = inconclusive; / = no result given; [ ] = another dose, or the depositor's remark. This is a sample that favours compounds with a hit; in the whole collection about 10% have one here. Unless noted, the call rests on the fitted dose curve; in most records, active means well fitted inhibition curve with a large enough effect (not every such curve was filed as active); inconclusive means small, poorly fitted or top-dose-only effect, or another doubt; inactive means no such curve, though single readings can be large or run the other way.
SMILES,KinaseGlo FLuc,PNC inhibitor,ALDH1A1 block,LMNA splice mod,HPGD inh,IMPase inh
CCc1noc(C)c1C(=O)N1CCCC(C(=O)c2ccc(OC)c(F)c2)C1 (stereo not given),.,/,7.1µM,?,/,/
CN(C)C(=O)c1ccc(-c2nc(NCc3cccnc3)c3ccccc3n2)cc1,.,/,.,.,15.8µM,/
CCOC(=O)c1c(NC(=S)Nc2ccccc2)sc2c1CC(C)(C)SC2,.,.,2.5µM,.,?,.
COc1ccc(NCc2nnc(SCC(=O)c3ccc(OC)cc3)n2C)cc1,.,.,6.3µM,.,.,.
CCN1C(=S)SC(=O)C1=C1C=C(C)N(Cc2ccco2)C(C)=C1,.,.,2.51µM,?,.,.
Cc1cc(SCC(=O)N/N=C/c2ccc(O)cc2O)c(C)cc1Br,.,?,.,?,20µM,.
O=C(c1ccc(NS(=O)(=O)c2cccs2)cc1)N1CCCCC1,.,?,?,?,11µM,.[0.0738 µM]
Cc1sc2ncn(CC(=O)NCc3ccccn3)c(=O)c2c1S(=O)(=O)N1CCOCC1,.,-100,.,.,.,.
COc1ccccc1CNc1ncncc1-c1ccoc1,.,/,25µM,?,.,/
Cc1ccc(NCc2ccccc2O)cc1,.,?,.,.,.,.
O=c1oc2ccccc2c(N2CCCC2)c1CN1CCCC1,.,?,14.1µM,?,.,.
C=CCNC(=S)N/N=C/c1ccc(-c2cc(Cl)ccc2Cl)o1,.,.,?,?,?,.
O=C1CCC=C1C(O)CCc1ccccc1 (stereo not given),.,/,.,/,.,/
Cn1ncc([N+](=O)[O-])c1C(=O)Nc1ccc2c(c1)OCCO2,.,.,.,.,.,.
COc1ccc(Nc2ncnc3c2cnn3Cc2ccccc2)cc1,.,.,8.9µM,?,22µM,.
CC1(OC(=O)c2cnc3ccccc3n2)C(=O)C=C2C=C(c3ccsc3)OC=C2C1=O (stereo not given),.,/,.,/,.,/
COC(=O)[C@H]1O[C@@H](c2cc(OC)c(C)c(OC)c2O)[C@H](C)[C@@H](O)[C@H]1C,.,/,.,/,.,/
CCOc1ccc(S(=O)(=O)Nc2ccccc2C(=O)Nc2ccccc2N2CCOCC2)cc1,.,?,28µM,.,.,.
COc1cc(OC)c(OC)cc1CNCCSc1nnnn1-c1ccccc1,/,/,/,.,/,/
O=C(CCN1CCc2ccccc21)c1ccc2c(c1)OCCO2,.,.,3.2µM,?,.,.
COc1cccc(C(=O)NCC2CCCO2)c1 (stereo not given),.,.,.,.,8.9µM,.
CN(C)c1ccc(C2N(C(=O)N3CCOCC3)CCN2S(=O)(=O)c2ccccc2)cc1 (stereo not given),.,.,1µM,.,.,.
O=C(Nc1ccccc1)N1C2CCC1CC(O)(c1cccnc1)C2 (stereo not given),.,?,.,.,.,.
COC(=O)c1cc(=O)n(Cc2ccco2)c(=Nc2ccc(F)cc2)s1,/,/,11µM,/,/,/
CN(C)CCNc1oc(COc2ccc(Cl)cc2Cl)nc1C#N,.,.,.,.,.,.
SMILES,KinaseGlo FLuc,PNC inhibitor,ALDH1A1 block,LMNA splice mod,HPGD inh,IMPase inh
Cn1c(Oc2ccc(Cl)cc2)nc2c1c(=O)n(Cc1ccc(F)cc1)c(=O)n2C,/,/,/,/,/,.
Cc1ccc(C)c(NC(=O)C(CC(C)C)N2Cc3ccccc3C2=O)c1 (stereo not given),/,/,/,.,/,/
CCO[C@H]1OC(C(=O)N2CCN(Cc3ccccc3)CC2)=C[C@@H](c2ccc(C(F)(F)F)cc2)[C@@H]1CCCO,/,/,4.5µM,/,/,/
COc1cccc2c3c(c(=O)[nH]c12)CCC(C)(C)O3,.,.,.,.,15.8µM,.
CC1CC(C)CN(C(=O)c2cc3c(s2)CCC3)C1 (stereo not given),.,.,?,.,12.6µM,.
CCCCC/C=C\C\C=C/C=C/C=C/[C@@H](SCC(N)C(=O)NCC(=O)O)[C@@H](O)CCCC(=O)O (stereo not given in full),.,/,.,/,.,/
CCN1CCN(C(c2cccc(OC)c2)c2sc3nc(C)nn3c2O)CC1 (stereo not given),.,?,.,.,.,.
O=C(CNCc1ccc(Cl)cc1)Nc1ccc2c(c1)OCCO2,.,/,?,?,/,/
CN1[C@@H](c2ccccc2)CC(=NO)C[C@H]1c1ccccc1,.[7.66 µM],/,.[13.5 µM],/,.,/
CC(=O)Nc1cccc(-c2nnc(SCC(=O)N3CCCCC3)n2C)c1,.,.,.,.,.,.
CN(C)CCN1C(=O)C(O)=C(C(=O)c2cc3ccccc3o2)C1c1ccc(N(C)C)cc1 (stereo not given),.,-119,28µM,.,.,.
CC(=O)N[C@@H](Cc1c[nH]c2ccccc12)C(=O)OCC(=O)Nc1ccc(Cl)c(S(=O)(=O)N(C)C)c1,.,/,?,.,/,/
O=c1[nH]c(Cl)nc2c1ncn2C1OC(CO)C(O)C1O (stereo not given),.,/,.,.,?,/
COc1ccc(CC(=O)Nc2nccs2)cc1OC,.,.,.,?,.,/
O=C(c1ccccc1)[C@@H]1[C@@H](C(=O)c2ccc(F)cc2)[C@@]2(C(=O)Nc3ccccc32)[C@H]2c3ccccc3C=CN12,/,.,11µM,?,/,.
Cc1cc(C)cc(O)c1,/,/,?,/,.,/
O=C(NC1CCCC1)c1ccc2nc[nH]c2c1,.,.,.,.,.,.
CC(C)(C)C(=O)CN1CCN(S(=O)(=O)c2ccc(F)cc2)CC1,.,?,.,.,.,.
COCC(=O)c1[nH]c2ccccc2c1C,.,.,7.94µM,.,.,.
CCOC(=O)N1CCN(c2ncnc3c2cnn3-c2ccc(Cl)cc2)CC1,.,.,3.98µM,?,?,.[1.84 µM]
CCOc1ccccc1NC(=O)CN1C(=O)C2(SCC(=O)N2c2ccc(C)cc2)c2ccccc21 (stereo not given),/,/,/,.,/,/
CC(=O)OC[C@@H]1O[C@H](C/C=N\OC[C@@H](O)COCc2ccco2)C=C[C@@H]1OC(C)=O,/,/,.[13.5 µM],/,/,/
Cc1ccc(NC(=O)CN2C(=O)CCc3cc(S(=O)(=O)N4CCOCC4)ccc32)cc1N(C)C,/,/,/,.,/,/
COc1ccccc1-c1nnc(SCC(=O)Nc2c(Cl)cccc2Cl)o1,.,.,22.4µM,?,.,?
Brc1ccccc1-c1nnc2sc(Cc3ccccc3)nn12,.,.,.,.,16µM,.
SMILES,KinaseGlo FLuc,PNC inhibitor,ALDH1A1 block,LMNA splice mod,HPGD inh,IMPase inh
O=C(O)c1cc(N/N=C/c2ccc3c(c2)OCO3)ccc1Cl,.,/,?,/,/,/
Cc1ccc(N2CCN(C(=O)c3ccccc3Br)CC2)c(C)c1,.,.,?,?,25µM,.
COc1cccc(NC(=O)C(OC(=O)c2ccc([N+](=O)[O-])o2)c2ccccc2)c1 (stereo not given),.,.,22µM,.,.,/
Cc1nn(Cc2ccccc2Cl)c(C)c1NC(=O)CCCn1nc([N+](=O)[O-])c(Cl)c1C,.,.,8.9µM,.,.,?
COc1ccccc1C1C(C(=O)c2cc3ccccc3o2)=C(O)C(=O)N1CCN1CCOCC1 (stereo not given),.,.,20µM,.,.,.
S=C(NCc1ccccn1)Nc1ccccc1,.,.,.,.,.,/
CCOC(=O)COc1ccc(S(=O)(=O)Nc2cccc(SC)c2)cc1,.,.,.,.,.,.
OB(O)c1ccc(Cl)s1,.,/,.,/,.,/
CCCCC(=O)Nc1ccc2nc(SCC(=O)N3CCc4ccccc43)sc2c1,/,/,/,.,/,/
